# Measured values taken from PubChem BioAssay AID1347048 (National Center for Advancing Translational Sciences (NCATS), 2019).
# The campaign covered roughly 76,000 compounds. About 1,200 (1.6%) were called active. About 4% were inconclusive and are not listed. For the sample, actives were picked, then their nearest neighbours and some compounds at random. Values without a mark were called inactive. The call rests on the fitted dose curve.
# Target: Atrial natriuretic peptide receptor 1 (Homo sapiens) (UniProt P16066)
# Test: Natriuretic polypeptide receptor (hNpr1) antagonism - Primary qHTS; further: nearly all actives have a fitted effect of over 60% in size
# Conditions: HEK293 hNpr1 GloSensor cGMP, ANP-stimulated luminescence; series mostly up to 46.3 µM; activity change, negative = inhibition: at the top concentration
# Summary of the method: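 HEK293 cells stably expressing human Npr1 and cGMP GloSensor pGS-40F, loaded 2 h with 2% GloSensor reagent, given compound 30 min at room temperature. Luminescence read before and 20 min after 0.1 nM hNppA.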
# On the % scale 0 is the no-effect control and ±100 the full control effect; potency means the concentration at half of the fitted maximal effect.
# Sequence of Atrial natriuretic peptide receptor 1 (Homo sapiens) (P16066 whole entry, looked up): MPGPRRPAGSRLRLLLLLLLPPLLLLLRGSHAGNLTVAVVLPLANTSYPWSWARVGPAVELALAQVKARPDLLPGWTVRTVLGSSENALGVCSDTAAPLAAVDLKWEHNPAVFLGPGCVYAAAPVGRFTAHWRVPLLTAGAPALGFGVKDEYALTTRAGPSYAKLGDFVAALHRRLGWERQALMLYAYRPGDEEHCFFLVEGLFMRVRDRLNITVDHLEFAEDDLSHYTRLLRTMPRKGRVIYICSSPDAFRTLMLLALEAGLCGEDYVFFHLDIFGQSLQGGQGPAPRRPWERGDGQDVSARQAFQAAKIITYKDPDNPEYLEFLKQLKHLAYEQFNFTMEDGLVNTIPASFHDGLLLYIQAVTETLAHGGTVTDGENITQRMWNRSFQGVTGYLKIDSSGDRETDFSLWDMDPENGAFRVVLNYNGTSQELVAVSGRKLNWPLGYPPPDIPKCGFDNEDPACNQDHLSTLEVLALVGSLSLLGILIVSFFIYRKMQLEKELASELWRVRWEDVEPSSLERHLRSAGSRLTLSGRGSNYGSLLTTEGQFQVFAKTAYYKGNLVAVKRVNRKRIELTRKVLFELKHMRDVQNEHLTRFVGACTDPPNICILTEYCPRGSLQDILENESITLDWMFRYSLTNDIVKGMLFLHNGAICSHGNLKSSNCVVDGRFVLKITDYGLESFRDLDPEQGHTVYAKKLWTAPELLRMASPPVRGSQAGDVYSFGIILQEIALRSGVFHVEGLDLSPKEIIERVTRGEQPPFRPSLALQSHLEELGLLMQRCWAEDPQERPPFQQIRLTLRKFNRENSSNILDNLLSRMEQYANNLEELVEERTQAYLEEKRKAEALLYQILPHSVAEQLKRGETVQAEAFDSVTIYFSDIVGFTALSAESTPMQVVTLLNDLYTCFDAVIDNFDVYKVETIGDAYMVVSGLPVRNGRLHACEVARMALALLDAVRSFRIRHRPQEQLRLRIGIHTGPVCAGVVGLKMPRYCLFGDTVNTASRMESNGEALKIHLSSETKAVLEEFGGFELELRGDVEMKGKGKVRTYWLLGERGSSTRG
SMILES,"activity change, negative = inhibition",Potency
Cc1ccccc1CC(=O)N1CCC[C@H]1c1nc(-c2ccccc2Cl)no1,-12.8%,
O=C(c1ccccn1)N1CC(Oc2ccc(-c3noc(C4CC4)n3)cc2)C1,,14.1 µM (active)
O=C(Nc1ccc(F)cc1)c1ccc2ccnn2c1,-2.71% [at 70.6 µM],
CCCNc1cc(N2CCC(CCC(=O)NCc3ccc(Cl)cc3)CC2)ncn1,-14.9%,
Cc1ccccc1-n1nc(CC(N)=O)nc1-c1ccc(Cn2cnnn2)cc1,2.3%,
COc1ccc(-c2nc3c(c(=O)[nH]2)CCN(C(=O)Cc2ccc(OC)c(Cl)c2)C3)cc1,0.917%,
CN(C)c1cccc(-c2cnc(Nc3cnccn3)c3c2CCO3)c1,-2.41% [at 70.6 µM],
COc1ccc(-c2cc(N3CCN(C(=O)c4ccncc4)CC3)n[nH]2)cc1,-0.727%,
COc1ccc2nc([C@H]3CCN(Cc4ccc(NC(C)=O)cc4)C3)[nH]c2c1,-1.71% [at 70.6 µM],
COc1ccc(CN2C(=O)COC[C@H]2C(=O)Nc2ccc(C(C)C)cc2)c(OC)c1,-2.17%,
O=C1NCCOCCCN(C(=O)CC2CCCC2)[C@H]2CCC[C@@H]12,1.56%,
CN(C)c1ccc(C(=O)N2CCN(C(=O)c3nnn4c3COC(c3ccc(Cl)cc3)C4)CC2)cc1 (stereo not given),-13%,
CCNc1cc(N2CCC(CCC(=O)Nc3ccc(C)cc3C)CC2)ncn1,5.36%,
COc1cccn(CC(=O)N(C)Cc2csc(C(C)C)n2)c1=O,-4.01%,
CCOCCOc1cccc(C(=O)N2CCC3(CCOCC3)CC2)c1,-1.4%,
CN(C)c1cccc(-c2cnc(Nc3ccc(N4CCOCC4)cc3)c3c2CCO3)c1,,25.1 µM (active)
O=C(c1ccc(F)cc1F)N1CCN(c2cc(-c3ccc(Cl)cc3)[nH]n2)CC1,,14.1 µM (active)
CS(=O)(=O)N1C[C@H]2CCN(C(=O)c3cc(F)ccc3Cl)C[C@H]21,11.3%,
COc1ccc(-c2cc(CC3(NCc4cccc(OC)c4)COC3)no2)cc1,-0.189% [at 70.6 µM],
CC(C)c1noc(-c2cn(C3CCN(C(=O)c4cccc(C#N)c4)CC3)nn2)n1,0%,
O=c1[nH]c(C2CCN(Cc3ccccc3)CC2)nc2ccc(F)cc12,1.49% [at 70.6 µM],
Cc1cccc(C(=O)N2CCC(Oc3ccc(-c4noc(C(C)C)n4)cc3)C2)c1 (stereo not given),,11.2 µM (active)
COc1ccc(CC(=O)N2CCC(Cc3nc(-c4ccccc4)no3)CC2)cc1OC,,10 µM (active)
CN1CCN(Cc2ccc(Nc3ncc(-c4cccnc4)c4c3OCC4)cc2)CC1,-0.125% [at 70.6 µM],
N#Cc1cccc(CN2CCC(C3=NC(O)c4cc(F)ccc4N3)CC2)c1 (stereo not given),,8.91 µM (active)
COc1ccc(CC(=O)N2CCC(Cc3nc(C(C)C)no3)CC2)cc1Cl,-25.4%,
COc1cccc(CN2Cc3nc(-c4cc(F)cc(F)c4)ccc3OCC2=O)c1,-10% [at 70.6 µM],
CCN(Cc1ccncc1)C(=O)c1ccc2c(c1)C(O)CCCCCN2C (stereo not given),-23%,

SMILES,"activity change, negative = inhibition",Potency
O=C(Nc1ccc(-c2nnc3n2CCCC3)cc1)c1ccsc1,-1.56%,
COCC1CN(Cc2ccc(OC)c(OC)c2Cl)CC12CCNCC2 (stereo not given),0.762%,
Cc1ccnc(N2CCC(c3nnc(-c4ccc(F)cc4)o3)CC2)n1,4.7%,
COc1ccc(-n2nc(C)c([C@H]3C=C[C@@H](OC(=O)Nc4cccc(F)c4)C3)c2C)cc1,,20 µM (active)
COc1ccc(CC(=O)N2CCC3(CC2)CC(O)CCO3)cc1OC (stereo not given),6.61%,
Cc1ccccc1-n1nc(C)c(CCC(=O)NC(C)C)c1Oc1cccc(F)c1,-3.9%,
CCOc1cccc(-c2nnc(CCC(=O)NCCC(C)C)c(=O)[nH]2)c1,-3.78%,
Cc1ccc(C2=NC3(CCN(C(=O)c4ccc(C#N)cc4)CC3)ON2)cc1,-0.929%,
Cn1cnc(S(=O)(=O)N2CCCC(Cc3noc(-c4cnccn4)n3)C2)c1 (stereo not given),-0.0449%,
COc1ccc(-c2nc(C3CC(=O)N(c4ccc(F)c(Cl)c4)C3)no2)cc1OC (stereo not given),-0.022%,
Cc1cccc(-c2cc(C3CCN(S(=O)(=O)c4ccc(C#N)cc4)CC3)[nH]n2)c1,-19.8%,
O=c1[nH]c(C2CCN(Cc3ccc(F)cc3)CC2)nn1Cc1ccccc1,-2.72%,
Cc1ccc(C2Cn3nnc(C(=O)N4CCN(C(=O)COc5cccc(C)c5)CC4)c3CO2)cc1 (stereo not given),4.44%,
COc1ccc(CC(=O)N2CCC(Cc3nc(-c4cnccn4)no3)CC2)cc1Cl,1.04%,
Cc1cn2nc(C(=O)NCC(C)c3ccccc3)cc2c(N2CCCC2)n1 (stereo not given),16.1%,
O=C(c1ccc(Br)cc1)N1CCN(c2cc(-c3ccccc3)[nH]n2)CC1,-23.3%,
Cc1ccc(C2Cn3nnc(C(=O)N4CCC(C(=O)Nc5ccc(Cl)cc5)CC4)c3CO2)cc1 (stereo not given),-25.5%,
Fc1ccc(-c2cnc3n[nH]c(-c4ccc5c(c4)OCO5)c3n2)cc1,-3.46% [at 70.6 µM],
CC(C)(O)CCc1ccc(C(=O)NCc2nc(-c3ncccn3)no2)cc1,-1.7%,
CC(C)(C)CC(=O)N1CC[C@H](NC(=O)Nc2ccc(F)cc2F)[C@H]1C(=O)N[C@H](Cc1ccccc1)C(N)=O,7.93%,
OCC1(CN2CCCC2)CCN(Cc2cccc(Cn3cccn3)c2)CC1,-1.59%,
COCCCNC(=O)c1ccc2c(c1)n(Cc1cccc(OC)c1)c(=O)c1ccnn12,-5.71%,
O=C1c2cnc(-c3ccc(Cl)cc3)nc2OCCN1Cc1ccccc1,,31.6 µM (active)
O=C(c1cccnc1)N1CCC(Cc2nc(C3CCOCC3)no2)CC1,-27.1%,
c1ccc(-c2noc(-c3ccccc3OC3CCNC3)n2)cc1 (stereo not given),-13.3%,
O=C1NCN(Cc2ccc(Cl)cc2)C12CCN(Cc1ccccc1)CC2,,11.2 µM (active)
CC(C)(CC(=O)O)CC(=O)N[C@H]1CO[C@H]2[C@@H]1OC[C@@H]2n1nnnc1-c1ccccc1,1.95% [at 70.6 µM],
